Source: PubChem BioAssay (NCATS)
Values joined by “and” are separate entries in the source; they are usually repeats but may differ in a detail not shown here. Equal entries are not always repeated. A number with no mark means an inactive call. Results filed as inconclusive are left out. Active and inactive are the calls of the source. Unless noted, calls come from the whole dose curve; as a rule, active = well fitted curve in the direction sought with a large enough effect; inconclusive = small, poorly fitted or top-dose-only effect, or another doubt; inactive = no such curve, though single readings can be large; an effect the other way counts as inactive or inconclusive.

What was measured:
[1] = qHTS assay for small molecule activators of the p53 signaling pathway (AID 651743; active = well fitted activation curve with a large enough effect in the signal ratio, not every such curve was filed as active; the % refers to the signal ratio; note: series mostly up to about 92 µM; % of control where 0% means no effect); conditions: HCT-116 p53RE-bla, beta-lactamase FRET ratio, 16 h; activation: active compounds read high
Outline: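 Screen for p53 pathway agonists uses stably transfected p53RE-bla HCT-116 cells, 4,000 per well, treated 16 h at 37 C with compounds in DMSO.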

[2] = qHTS assay for small molecule disruptors of the mitochondrial membrane potential - 1 hr assay (AID 651754; calls by dose curve; note: nearly all actives have a fitted effect of over 35% in size; note: potency is the fitted concentration of half-maximal effect)
Outline: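 HepG2 cells, attached overnight at 37C, were exposed to compound or DMSO vehicle for 1 hr at 37C, 5% CO2, then stained with Mito-MPS dye for 30 min. Red aggregate versus green monomer fluorescence reports membrane potential.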

[3] = qHTS assay for small molecule disruptors of the mitochondrial membrane potential - 5 hr assay (AID 651755; calls by dose curve; note: nearly all actives have a fitted effect of over 40% in size; note: potency is the fitted concentration of half-maximal effect)
Outline: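 HepG2, 2,000 cells/well, overnight attach; cpd or DMSO 5 hr, 37C/5% CO2; Mito-MPS 30 min 37C; fluor 490/535 + 540/590 nm.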

[4] = qHTS assay to identify small molecules that stimulate interleukin-8 (IL-8) secretion (AID 651758; active = well fitted activation curve with a large enough effect in the signal ratio; the % refers to the signal ratio; note: 0% is about no effect)
Outline: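 Secreted IL-8 measured by TR-FRET sandwich (cryptate and XL665 antibodies) from THP-1 cells exposed to compound overnight (16 hrs, 37 C).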

[5] = target: Peroxisome proliferator-activated receptor alpha (Homo sapiens) (UniProt Q07869); experiment: qHTS assay for small molecule agonists of the peroxisome proliferator-activated receptor alpha (PPARalpha) signaling pathway (AID 651778); conditions: PathHunter PPARalpha complementation, chemiluminescence, 6 h; active compounds read high; note: % of control where 0% means no effect
Outline: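 Chemiluminescence from complemented enzyme reported PPARalpha activation in cells after 6 hr of compound treatment at 37 C. The detection reagent was incubated for 60 min at room temperature, and compounds were scored as agonists.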

[6] = target: Nuclear receptor ROR-gamma (Homo sapiens) (UniProt P51449); experiment: qHTS assay for small molecule antagonists of the retinoid-related orphan receptor gamma (ROR-gamma) signaling pathway (AID 651802); note: nearly all actives have a fitted effect of over 60% in size; note: potency is the fitted concentration of half-maximal effect
Outline: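 CHO cells carrying TET-inducible ROR-gamma and an ROR response element–luciferase reporter were exposed to compound, then induced with doxycycline. After 16hr at 37C, luminescence was read; lower signal indicates antagonism.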

[7] = qHTS assay for small molecule agonists of the antioxidant response element (ARE) signaling pathway measured by Nrf2-dependant transcriptional activity (AID 720636; active = well fitted curve in the direction sought with a large enough effect in the repeat runs; an effect the other way counts as inactive or inconclusive; note: % of control where 0% means no effect)
Outline: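 ARE-luc HepG2 cells carrying an Nrf2-responsive luciferase reporter, in medium with 1% dialyzed FBS, exposed to compound for 16 hr at 37 C, 5% CO2. Luminescence read 30 min after ONE-Glo addition.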

[8] = qHTS assay for small molecule antagonists of the retinoid-related orphan receptor gamma (ROR-gamma) signaling pathway - cell viability counter screen (AID 720652; active = well fitted curve in the direction sought with a large enough effect in the repeat runs; an effect the other way counts as inactive or inconclusive;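 note: compound exposure lasted 16 hr before ATP read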; note: potency is the fitted concentration of half-maximal effect)
Outline: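 Counter screen in CHO cells carrying TET-inducible ROR-gamma and an ROR response element-luciferase reporter; cells plated 5 hr, compound pinned, doxycycline added, then 16 hr at 37 C. Viability read as intracellular ATP by CellTiter-Glo luminescence.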

[9] = qHTS assay for small molecule agonists of the antioxidant response element (ARE) signaling pathway measured by Nrf2-dependant transcriptional activity - cell viability counter screen (AID 720653; active = well fitted curve in the direction sought with a large enough effect in the repeat runs; an effect the other way counts as inactive or inconclusive; note: % is set by controls: 0 for no effect and ±100 for the full control effect); conditions: ARE-bla HepG2 viability, CellTiter-Glo ATP luminescence, 16 h; max response: active compounds read low
Outline: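 Cytotoxicity counter screen: intracellular ATP quantified by CellTiter-Glo luminescence in the same ARE-bla HepG2 plates, after 16 h compound exposure and a 2 h beta-lactamase substrate step.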

[10] = qHTS Assay for Identifying Gametocytocidal Compounds (AID 743244);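 note: % is set by controls: 0 for no effect and ±100 for the full control effect; actives lower the fluorescent signal which means gametocytes are killed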; conditions: P. falciparum 3D7 stage III-V gametocytes, alamarBlue, 72 h; max response: active compounds read low
Outline: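 A resazurin-based viability read-out was applied to mature P. falciparum gametocytes: 72 h compound treatment, then 24 h dye incubation, with falling fluorescence signalling gametocytocidal effect.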

[11] = qHTS assay for cell viability of HEK293 cells (AID 743288); conditions: ATP luminescence (CellTiter-Glo), 18 h; max response: active compounds read low; note: % is set by controls: 0 for no effect and ±100 for the full control effect; nearly all actives have a fitted effect of over 50% in size
Outline: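 Parental HEK293 cells were seeded at 2,000 cells/well, rested at least 5 h at 37 C, then exposed to compounds in DMSO for 18 h at 37 C. Viability was read as ATP-dependent luciferase luminescence after 30 min at room temperature.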

[12] = qHTS assay for small molecule activators of the nuclear factor-kappa B (NF-kB) signaling pathway (AID 651749; active = well fitted activation curve with a large enough effect in the signal ratio; the % refers to the signal ratio; note: series mostly up to about 77 µM; % of control where 0% means no effect); conditions: NF-kB-bla ME-180 cells, beta-lactamase FRET ratio, 16 h; active compounds read high
Outline: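 Stably transfected ME-180 line; NF-kB response element upstream of beta-lactamase. Treatment: compound or DMSO, 16 hr. Detection: fluorescent FRET substrate.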

[13] = qHTS assay for environmental chemicals that activate the Aryl hydrocarbon Receptor (AhR) signaling pathway (AID 651777); conditions: 1A2-DRE human hepatoma cells, luciferase, 24 h; activation: active compounds read high; note: % of control where 0% means no effect; nearly all actives have a fitted effect of over 15% in size
Outline: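 Human hepatoma 1A2-DRE cells stably carrying a DRE/CYP1A2 promoter–luciferase reporter, 1,200 cells/well, exposed to compound 24 hr at 37 C. Luciferase read by One-Glo luminescence after 30 min at room temperature; increased signal marks AhR activation.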

[14] = qHTS for compounds that reverse cellular toxicity of Amyloid beta (A-beta) peptide in yeast: LOPAC Validation Assay (AID 720559);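 note: plate controls were DMSO for no effect and equimolar ferric chloride plus clioquinol rescue for full effect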
Outline: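 Yeast cells expressing toxic A-beta were combined with pinned compounds in growth medium and incubated 48 hr at 30 C. Growth was read as absorbance at 600 nm and normalized to DMSO and to an equimolar FeCl3/clioquinol positive control.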

[15] = qHTS for Activators of Parkin Expression: LOPAC Validation Assay (NLuc Reporter) (AID 720572;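 note: 0% = DMSO and 100% = positive control compound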)
Outline: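 Parkin promoter-driven FLuc/NLuc neuronal reporter cells; 24 h plating, 7-pt dose response, 24 h at 37 C/5% CO2; FLuc then NanoLuc reagent, 10 min each, luminescence; DMSO/positive control normalized.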

[16] = qHTS for Activators of Parkin Expression: LOPAC Validation Assay (FLuc Reporter) (AID 720573;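 note: 0% = DMSO and 100% = positive control compounds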)
Outline: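 Neuronal cell line stably carrying FLuc/NLuc coincidence reporter under Parkin promoter; cells plated 24 h, then compounds added in 7-point dose response for 24 h at 37 C. FLuc luminescence read; normalized to DMSO and positive control (100%).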

[17] = target: T1, Hexokinase-4 (Homo sapiens) + Glucokinase regulatory protein (Homo sapiens) (UniProt P35557+Q14397); experiment: qHTS assay for inhibitors of recombinant human GCK-GKRP interaction: Diaphorase-coupled assay (AID 743205)
Outline: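 GST-GCK (10 nM) with FLAG-GKRP (10 nM), 5 mM glucose and 0.4 mM ATP in pH 7.6 Hepes; compounds preincubated 20 min with substrate. G6PDH/diaphorase coupling converts resazurin to resorufin, read kinetically (ex 525/em 590 nm) for 30 min.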

[18] = target: T1, Hexokinase-4 (Homo sapiens) + Glucokinase regulatory protein (Homo sapiens); experiment: qHTS assay for inhibitors of recombinant human GCK-GKRP interaction: ADP-Glo assay (AID 743206);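 note: plate controls were DMSO plus enzyme for no effect and no enzyme for full effect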
Outline: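 GST-GCK and FLAG-GKRP (15 nM each in the dispensed mix, with 2 uM S6P) react with 0.4 mM ATP and 5 mM glucose (final) in Hepes pH 7.6 for 60 min at room temperature. ADP is measured by ADP-Glo luminescence.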

[19] = target: T1, Hexokinase-4 (Homo sapiens) + Glucokinase regulatory protein (Homo sapiens); experiment: qHTS assay for inhibitors of recombinant human GCK-GKRP interaction: HTRF assay (AID 743207);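 note: 0% = DMSO with GCK present and -100% = DMSO wells lacking GCK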
Outline: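 GST-GCK and FLAG-GKRP (5 nM each) were combined with 2 uM S6P in pH 7.1 Hepes/MgCl2/KCl/DTT buffer, then compound and anti-FLAG XL665/anti-GST K antibodies were added. After 60 min at room temperature, HTRF 665/615 nm emission was read.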

T1 sequence (P35557 whole entry, looked up): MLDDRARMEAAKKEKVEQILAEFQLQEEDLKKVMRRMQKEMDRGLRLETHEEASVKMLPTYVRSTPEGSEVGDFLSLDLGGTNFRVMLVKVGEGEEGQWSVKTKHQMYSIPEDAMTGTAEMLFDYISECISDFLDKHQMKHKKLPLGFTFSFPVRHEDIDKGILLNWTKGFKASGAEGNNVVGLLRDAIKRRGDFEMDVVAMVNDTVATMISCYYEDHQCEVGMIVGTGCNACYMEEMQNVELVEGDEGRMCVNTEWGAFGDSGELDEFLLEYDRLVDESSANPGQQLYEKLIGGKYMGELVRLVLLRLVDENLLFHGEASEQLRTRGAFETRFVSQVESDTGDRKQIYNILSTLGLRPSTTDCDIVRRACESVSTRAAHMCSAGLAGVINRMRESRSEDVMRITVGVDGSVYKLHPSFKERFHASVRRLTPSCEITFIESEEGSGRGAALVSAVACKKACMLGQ
T1 sequence (Q14397 whole entry, looked up): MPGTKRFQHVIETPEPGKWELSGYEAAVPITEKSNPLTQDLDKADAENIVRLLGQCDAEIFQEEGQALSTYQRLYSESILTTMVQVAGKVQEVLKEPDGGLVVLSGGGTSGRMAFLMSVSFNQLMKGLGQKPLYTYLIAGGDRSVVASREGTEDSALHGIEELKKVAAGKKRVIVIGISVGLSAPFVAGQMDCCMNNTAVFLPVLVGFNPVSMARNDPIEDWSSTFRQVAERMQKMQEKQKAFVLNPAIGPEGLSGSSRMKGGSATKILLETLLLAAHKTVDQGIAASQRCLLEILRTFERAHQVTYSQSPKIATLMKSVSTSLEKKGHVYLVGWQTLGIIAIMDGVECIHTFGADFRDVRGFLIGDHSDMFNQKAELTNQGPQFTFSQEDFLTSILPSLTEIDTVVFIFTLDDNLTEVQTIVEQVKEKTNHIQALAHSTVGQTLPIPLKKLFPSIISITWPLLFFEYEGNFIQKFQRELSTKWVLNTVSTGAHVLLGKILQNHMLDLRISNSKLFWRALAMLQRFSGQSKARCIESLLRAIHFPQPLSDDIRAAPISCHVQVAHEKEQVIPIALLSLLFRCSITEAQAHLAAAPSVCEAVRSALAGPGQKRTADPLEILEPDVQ
Nuclear receptor ROR-gamma (Homo sapiens), sequence (P51449 whole entry, looked up): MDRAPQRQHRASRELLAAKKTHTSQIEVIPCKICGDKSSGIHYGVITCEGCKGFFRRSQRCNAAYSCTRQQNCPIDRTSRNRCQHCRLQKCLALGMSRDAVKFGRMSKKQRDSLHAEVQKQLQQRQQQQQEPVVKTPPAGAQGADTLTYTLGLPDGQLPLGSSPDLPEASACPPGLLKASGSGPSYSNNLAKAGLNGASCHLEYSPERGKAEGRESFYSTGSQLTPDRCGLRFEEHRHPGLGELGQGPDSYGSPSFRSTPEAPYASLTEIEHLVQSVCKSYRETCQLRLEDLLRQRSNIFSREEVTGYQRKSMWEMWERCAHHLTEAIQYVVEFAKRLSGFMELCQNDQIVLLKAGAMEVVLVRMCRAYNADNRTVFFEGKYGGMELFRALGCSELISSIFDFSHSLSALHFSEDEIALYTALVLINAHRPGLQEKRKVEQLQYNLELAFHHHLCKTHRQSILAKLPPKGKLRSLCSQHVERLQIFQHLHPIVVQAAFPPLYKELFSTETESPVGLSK
Peroxisome proliferator-activated receptor alpha (Homo sapiens), sequence (Q07869 whole entry, looked up): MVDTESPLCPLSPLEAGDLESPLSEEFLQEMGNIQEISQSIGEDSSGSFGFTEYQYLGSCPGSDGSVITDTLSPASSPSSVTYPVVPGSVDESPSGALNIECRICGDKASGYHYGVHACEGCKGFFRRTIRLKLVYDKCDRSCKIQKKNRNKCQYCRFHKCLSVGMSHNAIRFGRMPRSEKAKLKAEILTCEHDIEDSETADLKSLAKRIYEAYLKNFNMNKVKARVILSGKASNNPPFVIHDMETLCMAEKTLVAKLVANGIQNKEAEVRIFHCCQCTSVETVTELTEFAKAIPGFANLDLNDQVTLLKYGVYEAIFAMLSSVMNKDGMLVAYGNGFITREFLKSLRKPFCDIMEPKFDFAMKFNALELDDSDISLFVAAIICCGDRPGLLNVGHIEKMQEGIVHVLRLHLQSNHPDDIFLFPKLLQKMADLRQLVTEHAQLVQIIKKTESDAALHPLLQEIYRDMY

| Structure (SMILES) | activation [1] | Potency [2] | Potency [3] | Potency [4] | max response [5] | Potency [6] | Potency [7] | Potency [8] | max response [9] | max response [10] | max response [11] | activation [12] | activation [13] | outcome [14] | Potency [15] | outcome [16] | Potency [17] | outcome [18] | outcome [19] |
| --- | --- | --- | --- | --- | --- | --- | --- | --- | --- | --- | --- | --- | --- | --- | --- | --- | --- | --- | --- |
| O=C(O)C(Cl)(Cl)Cl | 0.586% and -1.1% | inactive | inactive | inactive | 3.26% and -0.682% | inactive | inactive | inactive | -1.81% and -2.86% | 5.93% | 7.06% and 1.52% | – | – | – | – | – | – | – | – |
| ClCC1CO1 (configuration not stated) | -3.68% | inactive | inactive | inactive | -4.69% | inactive | inactive | inactive | -2.98% | 11.4% | 3.04% | 0.581% | -0.99% | – | – | – | – | – | – |
| O=[N+]([O-])c1ccc(F)c([N+](=O)[O-])c1 | – | – | – | – | -10.2% | 33.5 µM (active) | inactive | 59.6 µM (active) | -6.71% | – | – | -0.0445% | 0.408% | – | – | – | – | – | – |
| CCOC(=O)c1ccccc1C(=O)OCC | 4.4% and -0.806% and -0.919% | – | – | inactive | 0.572% and -3.94% and -0.67% | inactive | inactive | inactive | 8.89% and -10.7% and -8.42% | 6.33% | -2.28% and 4.29% and 3.24% | 1.25% and 1.36% and -0.459% | – | – | – | – | – | – | – |
| C[C@H]1CCC[C@H](O)CCCCCc2cc(O)cc(O)c2C(=O)O1 | -0.975% | 33.5 µM (active) | 37.6 µM (active) | – | -2.71% | 42.2 µM (active) | inactive | inactive | -13.4% | 5.29% | -4.88% | -0.26% | -1.64% | – | – | – | – | – | – |
| O=C(NCNC(=O)NC1C(=O)NC(=O)N1CO)NC1C(=O)NC(=O)N1CO (configuration not stated) | -1.04% | – | – | – | -1.19% | – | inactive | – | 1.81% | 20.5% | -3.93% | – | – | – | – | – | – | – | – |
| O=C/C=C/c1ccccc1 | -1.3% and 1.6% | inactive | inactive | – | 0.173% and 5.71% | inactive | – | inactive | 12.8% and -6.35% | 4.39% | -23.6% | -1.46% and -0.692% | 2.17% and 1.64% | – | – | – | – | – | – |
| O=C1CCO1 | – | inactive | inactive | – | -1.17% | inactive | inactive | inactive | 5.4% | 11.4% | 5.83% | -0.561% | 1.44% | – | – | – | – | – | – |
| COC1=CC(=O)O[C@@H](/C=C/c2ccccc2)C1 | -5.52% | inactive | inactive | – | -0.906% | inactive | inactive | inactive | 4.02% | – | -13.6% | -0.734% | 1.75% | – | – | – | – | – | – |
| C=CCN=C=S | -0.403% | inactive | inactive | inactive | -1.57% | inactive | inactive | – | 9.92% | -13.2% | -7.74% | -1.41% | 0.264% | – | – | – | – | – | – |
| [O]=[Cd] | 1.29% | inactive | inactive | – | -1.92% | inactive | inactive | inactive | -0.962% | – | 3.33% | -0.74% | 0.231% | – | – | – | – | – | – |
| COCC(C)N(C(=O)CCl)c1c(C)csc1C (configuration not stated) | -0.528% | – | – | – | -3.83% | – | – | – | -1.95% | -1.03% | -15.8% | -2.83% | -1.87% | – | – | – | – | – | – |
| O=C1C=CC(=O)C=C1 | – | inactive | inactive | – | -5.62% | – | inactive | 26.6 µM (active) | – | 4.21% | – | -1.25% | 1.56% | inactive | inactive | inactive | inactive | inactive | inactive |
| CCCCCl | -4.24% | inactive | inactive | – | -3.81% | inactive | inactive | inactive | -3.38% | 3.57% | -0.598% | – | -0.771% | – | – | – | – | – | – |
